The inhibition is the relative decrease from the control value, in per cent.

Experiment [1] deals with T1, 3-phosphoinositide-dependent protein kinase 1 (Homo sapiens) (UniProt O15530).
T1 sequence (whole entry): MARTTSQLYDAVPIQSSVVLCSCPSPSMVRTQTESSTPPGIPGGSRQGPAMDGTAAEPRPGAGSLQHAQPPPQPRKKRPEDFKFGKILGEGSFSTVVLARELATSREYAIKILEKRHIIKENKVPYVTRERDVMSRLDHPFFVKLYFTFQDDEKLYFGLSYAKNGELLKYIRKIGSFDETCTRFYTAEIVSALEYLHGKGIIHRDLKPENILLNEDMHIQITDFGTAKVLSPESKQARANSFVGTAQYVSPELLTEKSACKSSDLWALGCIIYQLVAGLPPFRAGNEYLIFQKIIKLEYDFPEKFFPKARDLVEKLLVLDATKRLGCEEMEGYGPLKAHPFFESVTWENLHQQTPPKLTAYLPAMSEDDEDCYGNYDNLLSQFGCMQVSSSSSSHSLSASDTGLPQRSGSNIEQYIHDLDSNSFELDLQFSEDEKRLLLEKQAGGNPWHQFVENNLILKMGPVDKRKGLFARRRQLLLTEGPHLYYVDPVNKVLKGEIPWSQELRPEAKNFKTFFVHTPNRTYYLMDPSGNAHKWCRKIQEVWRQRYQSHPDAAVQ
Particulars: at 0.1 µM.

The target in experiment [2] is cAMP-dependent protein kinase catalytic subunit alpha (Homo sapiens) (UniProt P17612). The note with it: at 0.1 µM.
Experiment [3] has the same target. Particulars: at 1 µM.
Experiment [4] addresses Protein kinase C alpha type (Homo sapiens) (UniProt P17252). The note with it: at 0.1 µM.
The target is the same in experiment [5]. Particulars: at 1 µM.
For experiment [6], the target named is Protein kinase C beta type (Homo sapiens) (UniProt P05771). Particulars: at 0.1 µM.
For experiment [7] the target is unchanged. Particulars: at 1 µM.
Experiment [8] concerns the target Protein kinase C eta type (Homo sapiens) (UniProt P24723). Particulars: at 0.1 µM.
The target is the same in experiment [9]. The note with it: at 1 µM.
In experiment [10] the target is Protein kinase C gamma type (Homo sapiens) (UniProt P05129). The note with it: at 0.1 µM.
For experiment [11] the target is unchanged. The note with it: at 1 µM.
In experiment [12] the target is T2, Protein kinase C iota type (Homo sapiens) (UniProt P41743).
T2 sequence (whole entry): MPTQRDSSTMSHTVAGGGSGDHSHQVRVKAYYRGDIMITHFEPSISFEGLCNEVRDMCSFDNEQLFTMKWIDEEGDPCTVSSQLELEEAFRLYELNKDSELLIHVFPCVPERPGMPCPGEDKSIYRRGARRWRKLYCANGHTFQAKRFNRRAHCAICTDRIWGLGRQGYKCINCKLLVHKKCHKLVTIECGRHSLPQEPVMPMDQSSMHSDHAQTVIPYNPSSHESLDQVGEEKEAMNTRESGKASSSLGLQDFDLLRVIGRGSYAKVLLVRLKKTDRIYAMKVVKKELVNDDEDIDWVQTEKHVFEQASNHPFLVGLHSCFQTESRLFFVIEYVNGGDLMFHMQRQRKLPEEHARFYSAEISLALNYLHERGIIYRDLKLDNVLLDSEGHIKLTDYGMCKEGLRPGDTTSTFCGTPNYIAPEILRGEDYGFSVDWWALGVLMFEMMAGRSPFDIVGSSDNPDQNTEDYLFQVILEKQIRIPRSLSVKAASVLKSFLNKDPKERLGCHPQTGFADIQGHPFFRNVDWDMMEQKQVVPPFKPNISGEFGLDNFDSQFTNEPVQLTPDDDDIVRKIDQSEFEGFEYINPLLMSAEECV
The note with it: at 0.1 µM.

Experiment [13] concerns the target T2, Protein kinase C iota type (Homo sapiens). Particulars: at 1 µM.
Experiment [14] addresses Protein kinase C theta type (Homo sapiens) (UniProt Q04759). Particulars: at 0.1 µM.
The target is the same in experiment [15]. The note with it: at 1 µM.
Experiment [16] deals with Protein kinase C beta type (Homo sapiens) (UniProt P05771). Particulars: at 0.1 µM. This is another data set of the same source.
The target is the same in experiment [17]. Particulars: at 1 µM. This is another data set of the same source.
The target in experiment [18] is T3, Serine/threonine-protein kinase D1 (Homo sapiens) (UniProt Q15139).
T3 sequence (whole entry): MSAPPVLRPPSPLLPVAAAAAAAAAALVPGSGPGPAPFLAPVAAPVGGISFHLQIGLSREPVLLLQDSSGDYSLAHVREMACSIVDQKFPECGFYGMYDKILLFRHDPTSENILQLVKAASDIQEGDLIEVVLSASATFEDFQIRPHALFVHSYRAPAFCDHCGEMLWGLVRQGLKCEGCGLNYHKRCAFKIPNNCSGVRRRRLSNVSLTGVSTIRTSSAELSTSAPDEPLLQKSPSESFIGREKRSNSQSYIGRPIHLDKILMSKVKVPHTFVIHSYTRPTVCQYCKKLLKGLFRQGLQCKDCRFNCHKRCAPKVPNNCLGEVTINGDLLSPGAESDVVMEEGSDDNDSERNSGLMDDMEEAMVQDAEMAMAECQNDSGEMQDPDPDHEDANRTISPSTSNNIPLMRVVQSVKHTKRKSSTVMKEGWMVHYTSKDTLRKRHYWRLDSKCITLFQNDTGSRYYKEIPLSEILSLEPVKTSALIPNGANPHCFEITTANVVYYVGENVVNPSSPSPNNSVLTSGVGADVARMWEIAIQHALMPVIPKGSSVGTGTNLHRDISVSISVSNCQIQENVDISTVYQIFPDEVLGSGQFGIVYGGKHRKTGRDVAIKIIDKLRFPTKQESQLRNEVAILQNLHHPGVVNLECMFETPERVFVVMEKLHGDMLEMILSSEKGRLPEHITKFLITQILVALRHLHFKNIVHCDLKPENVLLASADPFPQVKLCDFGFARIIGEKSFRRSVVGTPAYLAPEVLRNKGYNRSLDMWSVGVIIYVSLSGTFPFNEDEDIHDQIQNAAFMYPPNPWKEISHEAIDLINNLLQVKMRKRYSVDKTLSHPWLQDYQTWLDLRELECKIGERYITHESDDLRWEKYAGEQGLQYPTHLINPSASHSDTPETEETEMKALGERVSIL
The note with it: at 0.1 µM.

Experiment [19] deals with T3, Serine/threonine-protein kinase D1 (Homo sapiens). Particulars: at 1 µM.
The target in experiment [20] is T4, Serine/threonine-protein kinase D2 (Homo sapiens) (UniProt Q9BZL6).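 Also: reported percent inhibition values are means, part of the GSK PKIS kinase panel screen.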
T4 sequence (whole entry): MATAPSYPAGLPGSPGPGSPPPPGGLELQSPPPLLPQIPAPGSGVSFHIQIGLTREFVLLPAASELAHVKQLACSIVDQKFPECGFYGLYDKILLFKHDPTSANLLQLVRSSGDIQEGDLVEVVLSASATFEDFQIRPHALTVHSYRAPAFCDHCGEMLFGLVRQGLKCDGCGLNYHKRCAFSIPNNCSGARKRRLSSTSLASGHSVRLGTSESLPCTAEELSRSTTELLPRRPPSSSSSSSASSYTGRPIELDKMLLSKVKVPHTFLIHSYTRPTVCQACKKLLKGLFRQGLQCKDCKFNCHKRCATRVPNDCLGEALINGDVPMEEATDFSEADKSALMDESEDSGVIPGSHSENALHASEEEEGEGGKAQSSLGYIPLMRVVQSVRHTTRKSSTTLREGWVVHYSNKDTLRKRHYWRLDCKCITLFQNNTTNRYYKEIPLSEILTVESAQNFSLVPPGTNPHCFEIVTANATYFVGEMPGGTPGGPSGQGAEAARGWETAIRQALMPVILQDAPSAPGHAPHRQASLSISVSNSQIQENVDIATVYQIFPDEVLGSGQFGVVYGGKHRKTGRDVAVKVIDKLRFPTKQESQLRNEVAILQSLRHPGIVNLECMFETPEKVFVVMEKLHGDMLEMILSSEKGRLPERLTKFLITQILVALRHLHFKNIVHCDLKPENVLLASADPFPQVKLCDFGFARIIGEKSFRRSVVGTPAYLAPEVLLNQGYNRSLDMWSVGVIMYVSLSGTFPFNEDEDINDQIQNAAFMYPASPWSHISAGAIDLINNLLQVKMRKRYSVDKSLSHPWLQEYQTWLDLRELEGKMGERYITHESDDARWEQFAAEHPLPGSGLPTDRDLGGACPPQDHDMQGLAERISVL
Particulars: at 0.1 µM.

Chain of Protein kinase C theta type (Homo sapiens) (Q04759 whole entry, looked up): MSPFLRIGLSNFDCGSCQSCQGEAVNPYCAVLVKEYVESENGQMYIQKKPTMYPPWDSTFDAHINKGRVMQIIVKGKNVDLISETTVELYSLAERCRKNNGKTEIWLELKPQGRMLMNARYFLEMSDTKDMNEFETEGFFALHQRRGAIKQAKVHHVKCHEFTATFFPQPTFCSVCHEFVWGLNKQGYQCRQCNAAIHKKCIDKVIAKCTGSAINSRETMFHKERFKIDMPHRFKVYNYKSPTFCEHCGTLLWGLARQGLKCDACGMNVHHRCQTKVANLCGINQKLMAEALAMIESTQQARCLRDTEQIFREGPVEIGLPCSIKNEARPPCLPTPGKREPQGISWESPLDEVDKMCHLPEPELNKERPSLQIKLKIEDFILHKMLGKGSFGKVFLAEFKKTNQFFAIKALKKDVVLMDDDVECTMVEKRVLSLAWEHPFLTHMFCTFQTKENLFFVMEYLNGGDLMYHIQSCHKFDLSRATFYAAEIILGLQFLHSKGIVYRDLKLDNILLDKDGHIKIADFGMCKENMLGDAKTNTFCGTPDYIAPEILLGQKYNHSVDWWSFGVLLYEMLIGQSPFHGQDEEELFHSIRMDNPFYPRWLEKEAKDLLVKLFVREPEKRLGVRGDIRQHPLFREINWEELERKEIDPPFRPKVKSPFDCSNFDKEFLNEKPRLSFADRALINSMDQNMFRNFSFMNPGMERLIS
Chain of Protein kinase C eta type (Homo sapiens) (P24723 whole entry): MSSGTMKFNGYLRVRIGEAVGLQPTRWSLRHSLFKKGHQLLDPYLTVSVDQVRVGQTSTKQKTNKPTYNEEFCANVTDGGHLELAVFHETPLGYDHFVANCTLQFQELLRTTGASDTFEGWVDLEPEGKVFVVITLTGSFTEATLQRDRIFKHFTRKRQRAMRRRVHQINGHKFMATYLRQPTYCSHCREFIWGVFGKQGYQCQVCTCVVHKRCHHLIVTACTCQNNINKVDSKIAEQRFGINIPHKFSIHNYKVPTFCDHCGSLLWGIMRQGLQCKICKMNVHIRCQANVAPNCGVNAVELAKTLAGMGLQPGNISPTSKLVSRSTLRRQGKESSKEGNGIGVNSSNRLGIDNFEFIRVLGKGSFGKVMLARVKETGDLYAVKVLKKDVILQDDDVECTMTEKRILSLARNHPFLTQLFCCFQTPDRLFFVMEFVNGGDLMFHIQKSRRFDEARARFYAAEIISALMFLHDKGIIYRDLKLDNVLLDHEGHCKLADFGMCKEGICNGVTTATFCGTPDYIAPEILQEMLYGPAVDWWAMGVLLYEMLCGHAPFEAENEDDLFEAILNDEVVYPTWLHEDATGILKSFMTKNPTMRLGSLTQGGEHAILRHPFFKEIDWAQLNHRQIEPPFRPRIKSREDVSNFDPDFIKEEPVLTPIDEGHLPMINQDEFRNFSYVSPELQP
Chain of Protein kinase C beta type (Homo sapiens) (P05771 2-671 limits assumed): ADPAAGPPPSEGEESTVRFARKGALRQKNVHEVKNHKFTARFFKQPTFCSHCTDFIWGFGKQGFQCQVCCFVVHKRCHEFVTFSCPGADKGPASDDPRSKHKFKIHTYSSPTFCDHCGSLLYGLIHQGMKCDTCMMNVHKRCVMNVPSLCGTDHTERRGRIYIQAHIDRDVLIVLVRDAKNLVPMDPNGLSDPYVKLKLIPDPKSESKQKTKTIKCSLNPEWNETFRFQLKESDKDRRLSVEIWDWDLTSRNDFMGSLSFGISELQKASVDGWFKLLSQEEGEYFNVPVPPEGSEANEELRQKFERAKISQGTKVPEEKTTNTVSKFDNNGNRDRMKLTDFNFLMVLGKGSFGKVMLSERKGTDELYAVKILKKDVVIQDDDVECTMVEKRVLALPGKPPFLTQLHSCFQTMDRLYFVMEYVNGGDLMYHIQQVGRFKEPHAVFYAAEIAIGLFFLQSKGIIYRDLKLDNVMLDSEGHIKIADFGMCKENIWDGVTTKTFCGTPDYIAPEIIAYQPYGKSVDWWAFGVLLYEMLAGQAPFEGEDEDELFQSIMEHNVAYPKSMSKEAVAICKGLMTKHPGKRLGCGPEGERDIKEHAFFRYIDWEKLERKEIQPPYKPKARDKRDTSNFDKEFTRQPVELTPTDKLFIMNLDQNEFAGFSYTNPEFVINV

`CCOc1ccc2c(-c3ccnc(Nc4cc(OC)cc(C(F)(F)F)c4)n3)cnn2n1`: the inhibition turned out to be 1.07% in [1]; 0.6% in experiment [2]; 3.91% in experiment [3]; 0.42% in [4]; 5.31% in experiment [5]; 5.55% in [6]. For the same compound, the inhibition in experiment [7] was 2.13%; in experiment [8], 1.53%; in experiment [9] it was -0.66%; in [10], 1.75%; in [11] it was 1.98%; in [12], 1.79%. The inhibition was -0.03% in experiment [13]; 0.28% in experiment [14]; -0.68% in experiment [15]; 1.09% in experiment [16]; 3.36% in [17]; 0.73% in experiment [18]. Besides, the inhibition in [19] worked out at 0.65%; in [20] it was 0.66%.

For the compound `Cc1cc(O)cc(C)c1/C=C/c1cncc(C(N)=O)c1`, the inhibition in [1] was 1.65%; in experiment [2], 1.78%; in experiment [3], 2.91%; in [4] it was 1.24%; in [5], 1.91%; in [6], -0.18%. Besides, the inhibition was -2.09% in experiment [7]; 1.74% in experiment [8]; -2.58% in experiment [9]; 3.81% in experiment [10]; 2.79% in [11]; 0.54% in [12]. The inhibition in experiment [13] was found to be 1.6%; in [14], 1.21%; in experiment [15], 0.54%; in experiment [16] it was 1.28%; in [17] it was 1.05%; in experiment [18] it was 2.25%. In addition, the inhibition turned out to be 3.69% in experiment [19] and 2.04% in experiment [20].

Turning to `O=C1Nc2ccccc2/C1=C1\CCc2cc(O)ccc21`, the inhibition in experiment [1] turned out to be 15.1%; in experiment [2] it was 2.16%; in [3] it was 4.57%; in experiment [4] it was 1.24%; in [5] it was 2.87%; in experiment [6], 0.69%. The inhibition in experiment [7] turned out to be 1.16%; in experiment [8], 2.22%; in experiment [9], 3.7%; in [10], 2.96%; in [11], 2.98%; in experiment [12], 2.01%. For the same compound, the inhibition in experiment [13] stood at 4.09%; in experiment [14], 2.42%; in experiment [15], 4.05%; in experiment [16] it was 1.94%; in [17], 1.69%; in experiment [18], 5.09%. Besides, the inhibition came to 18.2% in [19] and 6.34% in experiment [20].

For the compound `NS(=O)(=O)c1cccc(N/C=C2\C(=O)Nc3ccccc32)c1`, the inhibition in [1] is 4.6%; in experiment [2], 2.79%; in experiment [3], 1.62%; in experiment [4], 0.98%; in [5], 2.84%; in experiment [6] it was -0.22%. In addition, the inhibition is 2.02% in [7]; 1.78% in experiment [8]; 3.72% in experiment [9]; 0.43% in experiment [10]; 3.27% in experiment [11]; 1.82% in experiment [12]. Further, the inhibition in [13] turned out to be 2.43%; in [14] it was 2.17%; in [15], 1.6%; in experiment [16], 1.9%; in experiment [17], 3.11%; in experiment [18], 3.72%. Besides, the inhibition in experiment [19] worked out at 11%; in experiment [20] it was 3.88%.

These data come from ChEMBL document CHEMBL1961873, “Compounds: GSK PKIS; Assays: Nanosyn kinase panel” (2012).
